# Measurements published in PubChem BioAssay (NCI).
# About 83,000 compounds went through this panel and 20% of them were active in at least one assay; those are over-represented in the sample as a whole.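 How to read the values: 0–100, growth inhibition (40 = 60% inhibited); 0, no net growth; -100 to 0, cell death (-40 = 40% of starting cells died; -100 = all dead).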 A number with no mark means an inactive call. Active and inactive are the calls of the source. Rule for the calls: active = growth percent below 10; inactive = the rest.
# Test system: MDA-MB-435 melanoma
# Experiment: NCI-60 one-dose screen, 48 h (100 = growth as untreated, 0 = no growth, -100 = all killed)
# Details: 10 µM unless noted
row,Structure (SMILES),growth
1,CCOC(=O)c1sc(NS(=O)(=O)c2ccccc2)nc1C,126%
2,Cc1nc(NC(=S)Nc2ccc(F)cc2)sc1C(=O)NNC(=S)Nc1ccc(F)cc1,71.5%
3,N#Cc1c(N)nc(Nc2nc3ccccc3[nH]2)nc1-c1ccc(Cl)cc1,106%
4,O=C(Nc1ccc(-n2cc(-c3ccncc3)c(-c3ccc(Cl)c(O)c3)n2)cc1)c1cc(C(F)(F)F)cc(C(F)(F)F)c1,52.5%
5,CC(=O)Nc1nc(C)c(C(=O)NN)s1,137%
6,CC(=O)Nc1nc(C)c(C(=O)NNS(=O)(=O)c2ccccc2)s1,125%
7,Cc1[nH]n(C(=S)Nc2nc3cc(Cl)c(F)cc3s2)c(=O)c1N=Nc1ccc(F)c(Cl)c1,124%
8,O=C(c1ccccc1)c1ccccc1-c1ccccc1,-22.2% (active)
9,COc1ccccc1C(=O)Nc1cccc(-c2cc(=O)c3c(OC)c(OC)c(OC)cc3o2)c1,43.5%
10,COc1cc2ncnc(-n3ncc4cc(NC(=O)Nc5ccc(Cl)c(C)c5)ccc43)c2cc1OC,93.8%
11,COC(=O)/C=C/c1cc(O)c2oc(-c3ccc(O)c(O)c3)c(C(=O)OC)c2c1,-37.1% (active)
12,O=C(N/N=C\c1ccc(-c2ccc(Br)cc2)o1)c1cc2oc(-c3cccc(C(F)(F)F)c3)cc2[nH]1,98.9%
13,COc1cccc(NC(=O)NCCNc2nccc(-c3c(-c4ccc(F)cc4)nc4sccn34)n2)c1,76.9%
14,CC(=O)NNC(=O)c1sc(NC(C)=O)nc1C,110%
15,Nc1nc(-c2cccc(Br)c2)cc(-c2cc3ccccc3oc2=O)n1,117%
16,COC(=O)C(Cc1cnc[nH]1)N1CC(=O)N2[C@@H](c3ccccc3)SC[C@H]2C1=O (stereo not given in full),103%
17,NCCCOc1cc(Cl)ccc1NC(=O)c1cc2ccccc2cc1OCCCN,-68.5% (active)
18,COc1ccc2c(c1)cn1c3ccc(O)cc3[nH]c(=O)c21,1.04% (active)
19,[N-]=[N+]=Nc1ncc(-c2ccc(C(F)(F)F)cc2)c(NC2CCCCCC2)n1,19.1% [100 µM]
20,CC(=O)N1CCN(CCNC(=O)n2cc(-c3ccncc3)c(-c3cc(O)cc(Cl)c3)n2)CC1,49.3%

row,Structure (SMILES),growth
1,Nc1nc2c(c3cnccc13)C(c1cccc(Br)c1)Cc1cnccc1-2 (stereo not given),-37.2% (active)
2,CC(=O)N1CCN(CCNC(=O)n2cc(-c3ccncc3)c(-c3ccc(O)c(Cl)c3)n2)CC1,103%
3,O=S(=O)(O)CCI,114%
4,c1cc[c]([Bi]([c]2ccccc2)[c]2ccccc2)cc1,90.4%
5,COC(=O)[C@@H]1[C@H](O)[C@H](C)[C@H](O)[C@H](C)/C=C\C=C(C)C(=O)Nc2c(C)c(OC(C)=O)c3c(c2O)C(=O)C(C)=C2OCOC(=C23)C(C)=C[C@@](C)(O)[C@H](O)[C@@H](C)[C@H]1OC(C)=O,122%
6,O=C1OC(c2ccc(-c3ccccc3)cc2)=C/C1=C/c1c2ccccc2cc2ccccc12,102%
7,O=c1[nH]c2cc(O)ccc2n2cc3c(F)cccc3c12,-12.2% (active)
8,OC(c1ccccc1)(c1ccccc1)C(F)(F)F,103%
9,CC(C)CCCCCOC(=O)c1ccccc1SSc1ccccc1C(=O)OCCCCCC(C)C,107%
10,CCN(CC)c1ccc2nc3ccc(N=Nc4ccc(O)cc4)cc3[n+](-c3ccccc3)c2c1,48.6%
11,O=C(Nc1ccc(-n2cc(-c3ccncc3)c(-c3ccc(Cl)c(O)c3)n2)cc1)c1ccc(Cl)c(Cl)c1,43.5%
12,O=[N+]([O-])c1ccc(-c2ncc(-c3ccc(O)cc3O)[nH]2)cc1,121%
13,Cc1nc(NC(=O)NC2CCCCC2)sc1C(=O)NN,115%
14,CCS(=O)(=O)N[C@@H]1O[C@H](COC(C)=O)C(OC(C)=O)[C@H](OC(C)=O)C1OC(C)=O (stereo not given in full),103%
15,COc1ccc2cn3c4ccc(O)cc4[nH]c(=O)c3c2c1,-37.7% (active)
16,COc1ccc(C2CC(=O)c3c(O)cc(OC4OC(COC5OC(C)C(O)C(O)C5O)C(O)C(O)C4O)cc3O2)cc1O (stereo not given),102%
17,CCCCn1c(Cc2ccc(OC)cc2)nc2cc(OC)c(OC)cc2c1=O,83.7%
18,CCC(C)C1NC(=O)C(CC(C)C)NC(=O)C(C)NC(=O)C(C(C)C)NC(=O)C(CCCCN)NC(=O)C(CC(C)C)NC(=O)C(C(C)C)NC(=O)[C@H](C)NC(=O)C(C(C)CC)NC(=O)C(CCCN=C(N)N)NC(=O)C(CCCCN)NC(=O)C(CCCN=C(N)N)NC(=O)C(CCCCN)NC(=O)C([C@H](C)CC)NC(=O)C(CCCCN)NC1=O (stereo not given in full),11.2%
19,COc1ccc2cc(C(C)C(=O)Nc3ccc(S(=O)(=O)Nc4cc(C)on4)cc3)ccc2c1 (stereo not given),105%
20,CC(C)(C)c1ccc(OCCOC(=O)CBr)cc1,112%
